Assay results as given in the supplement of paper PMC10849652.
Targets with a hit are over-represented here; the source holds about 7,900 in all. About 0.6% of all pairs of compound and target were hits. A number with no mark means an inactive call.

How the values were obtained:
Assay in all cases: log2 fold change, soluble protein after heating vs DMSO (PISA); higher = thermal stabilisation; K562 cells, 10 uM, 30 min; active = over 0.2 and 3.5 SD of the protein, either way, in both replicates (recomputed)
volasertib = compound: CC[C@@H]1C(=O)N(C)c2cnc(Nc3ccc(C(=O)N[C@H]4CC[C@H](N5CCN(CC6CC6)CC5)CC4)cc3OC)nc2N1C(C)C [volasertib]
How it was run: (§1)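 Quantification of soluble protein used TMTpro 16plex LC-MS/MS, with channel sums equalised. Samples were the supernatant after 21,000xg for 90 min of pooled aliquots from K562 cells (2×10^6 cells/mL) treated with 10 μM compound for 30 min, heated for 3 min over 48°C-58°C, and extracted in PBS with 0.5% NP-40 at 4°C. Values, from duplicates, describe thermal stability against control samples on a log2 fold-change scale.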

[1] = compound: CCn1cc(-c2ccnc3[nH]c(-c4cccc(CN(C)C)c4)cc23)c(-c2ccc(NC(=O)N(C)C)cc2)n1
How it was run: as §1

[2] = compound: CN1CCC(CNc2ccc3ncc(-c4cccc(OC(F)(F)F)c4)n3n2)CC1
How it was run: as §1

[3] = compound: CC[C@@H]1C(=O)N(C)c2cnc(Nc3ccc(C(=O)NC4CCN(C)CC4)cc3OC)nc2N1C1CCCC1
How it was run: as §1

[4] = compound: CC[C@H](C)N1C=C(C2=C(C=C(C=C21)C3=CN=C(C=C3)N4CCNCC4)C(=O)NCC5=C(C=C(NC5=O)C)C)C
How it was run: as §1

epoxomicin = compound: CC[C@H](C)[C@@H](C(=O)N[C@@H]([C@@H](C)O)C(=O)N[C@@H](CC(C)C)C(=O)[C@]1(CO1)C)NC(=O)[C@H]([C@@H](C)CC)N(C)C(=O)C [epoxomicin]
How it was run: as §1

[5] = compound: CN(C)CC(=O)Nc1ccc2[nH]c(=O)c3ccccc3c2c1
How it was run: as §1

rosiglitazone = compound: CN(CCOC1=CC=C(C=C1)C[C@H]2C(=O)NC(=O)S2)C3=CC=CC=N3 (racemic) [rosiglitazone]
How it was run: as §1

[6] = compound: CN1C2=C(C3=C1C(=O)N(N=C3)CC4=CC(=CC=C4)N)SC(=C2)S(=O)C
How it was run: as §1

saracatinib = compound: CN1CCN(CCOc2cc(OC3CCOCC3)c3c(Nc4c(Cl)ccc5c4OCO5)ncnc3c2)CC1 [saracatinib]
How it was run: as §1

sotrastaurin = compound: CN1CCN(c2nc(C3=C(c4c[nH]c5ccccc45)C(=O)NC3=O)c3ccccc3n2)CC1 [sotrastaurin]
How it was run: as §1

alvocidib = compound: CN1CC[C@H](c2c(O)cc(O)c3c(=O)cc(-c4ccccc4Cl)oc23)[C@H](O)C1 [alvocidib]
How it was run: as §1

Tubastatin A = compound: CN1CCc2c(c3ccccc3n2Cc2ccc(C(=O)NO)cc2)C1 [Tubastatin A]
How it was run: as §1

defactinib = compound: CNC(=O)c1ccc(Nc2ncc(C(F)(F)F)c(NCc3nccnc3N(C)S(C)(=O)=O)n2)cc1 [defactinib]
How it was run: as §1

rucaparib = compound: CNCc1ccc(-c2[nH]c3cc(F)cc4c3c2CCNC4=O)cc1 [rucaparib]
How it was run: as §1

[7] = compound: CNc1nc(-c2ccc3c(N)n[nH]c3c2)cc(N2C[C@@H](C(=O)NC3CCCCC3)CC[C@H]2C)n1
How it was run: as §1

encorafenib = compound: COC(=O)N[C@@H](C)CNc1nccc(-c2cn(C(C)C)nc2-c2cc(Cl)cc(NS(C)(=O)=O)c2F)n1 [encorafenib]
How it was run: as §1

[8] = compound: COC(=O)[C@H](CCSC)NC(=O)C1=C(C=C(C=C1)NC[C@H](CS)N)C2=CC=CC=C2
How it was run: as §1

[9] = compound: CCn1c(C(=O)N(C2CC2)C2CC2)cc2c3c(ncn3C)c(Nc3cc(C)n(C)n3)nc21
How it was run: as §1

[10] = compound: CNC(=O)C1=CC=CC=C1NC2=NC(=NC=C2Cl)NC3=C(C=C(C=C3)N4CCOCC4)OC
How it was run: as §1

Sequence of UniProt P02679 (P02679 whole entry, looked up): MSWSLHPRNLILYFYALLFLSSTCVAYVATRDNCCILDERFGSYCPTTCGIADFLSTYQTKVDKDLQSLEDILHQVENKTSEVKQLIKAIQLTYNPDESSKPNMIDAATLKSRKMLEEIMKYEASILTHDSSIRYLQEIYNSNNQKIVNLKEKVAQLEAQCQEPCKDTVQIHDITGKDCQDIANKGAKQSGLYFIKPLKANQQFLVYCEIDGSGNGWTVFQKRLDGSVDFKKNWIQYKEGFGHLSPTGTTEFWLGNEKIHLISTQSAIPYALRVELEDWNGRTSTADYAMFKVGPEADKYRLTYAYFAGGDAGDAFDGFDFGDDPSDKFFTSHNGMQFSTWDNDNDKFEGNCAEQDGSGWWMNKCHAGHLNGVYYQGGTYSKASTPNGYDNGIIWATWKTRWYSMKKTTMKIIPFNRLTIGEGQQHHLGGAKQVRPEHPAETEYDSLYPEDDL
Sequence of UniProt A6NDN3 (A6NDN3 whole entry, looked up): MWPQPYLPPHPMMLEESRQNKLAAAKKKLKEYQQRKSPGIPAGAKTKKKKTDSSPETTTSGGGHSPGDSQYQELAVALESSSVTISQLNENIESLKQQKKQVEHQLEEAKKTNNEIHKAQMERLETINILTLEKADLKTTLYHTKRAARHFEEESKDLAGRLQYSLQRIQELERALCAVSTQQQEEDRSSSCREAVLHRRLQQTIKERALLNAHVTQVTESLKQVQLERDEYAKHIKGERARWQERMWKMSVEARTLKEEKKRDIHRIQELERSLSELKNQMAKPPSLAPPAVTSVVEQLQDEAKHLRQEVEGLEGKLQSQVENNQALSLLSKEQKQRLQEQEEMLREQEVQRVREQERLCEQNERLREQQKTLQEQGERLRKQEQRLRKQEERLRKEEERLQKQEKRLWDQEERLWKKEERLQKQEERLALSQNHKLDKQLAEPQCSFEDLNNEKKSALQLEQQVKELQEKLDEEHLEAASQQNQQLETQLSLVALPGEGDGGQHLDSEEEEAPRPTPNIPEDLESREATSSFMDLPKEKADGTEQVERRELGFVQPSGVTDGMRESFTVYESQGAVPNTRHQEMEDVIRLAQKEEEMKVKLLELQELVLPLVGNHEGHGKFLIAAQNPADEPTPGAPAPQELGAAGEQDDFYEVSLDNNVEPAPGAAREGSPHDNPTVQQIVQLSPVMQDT
Sequence of UniProt Q9H4G4 (Q9H4G4 whole entry, looked up): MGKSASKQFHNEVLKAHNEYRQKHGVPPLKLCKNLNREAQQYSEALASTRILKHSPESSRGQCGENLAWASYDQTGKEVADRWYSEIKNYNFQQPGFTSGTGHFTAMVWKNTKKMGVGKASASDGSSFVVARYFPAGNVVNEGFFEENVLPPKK
Sequence of UniProt Q14687 (Q14687 whole entry, looked up): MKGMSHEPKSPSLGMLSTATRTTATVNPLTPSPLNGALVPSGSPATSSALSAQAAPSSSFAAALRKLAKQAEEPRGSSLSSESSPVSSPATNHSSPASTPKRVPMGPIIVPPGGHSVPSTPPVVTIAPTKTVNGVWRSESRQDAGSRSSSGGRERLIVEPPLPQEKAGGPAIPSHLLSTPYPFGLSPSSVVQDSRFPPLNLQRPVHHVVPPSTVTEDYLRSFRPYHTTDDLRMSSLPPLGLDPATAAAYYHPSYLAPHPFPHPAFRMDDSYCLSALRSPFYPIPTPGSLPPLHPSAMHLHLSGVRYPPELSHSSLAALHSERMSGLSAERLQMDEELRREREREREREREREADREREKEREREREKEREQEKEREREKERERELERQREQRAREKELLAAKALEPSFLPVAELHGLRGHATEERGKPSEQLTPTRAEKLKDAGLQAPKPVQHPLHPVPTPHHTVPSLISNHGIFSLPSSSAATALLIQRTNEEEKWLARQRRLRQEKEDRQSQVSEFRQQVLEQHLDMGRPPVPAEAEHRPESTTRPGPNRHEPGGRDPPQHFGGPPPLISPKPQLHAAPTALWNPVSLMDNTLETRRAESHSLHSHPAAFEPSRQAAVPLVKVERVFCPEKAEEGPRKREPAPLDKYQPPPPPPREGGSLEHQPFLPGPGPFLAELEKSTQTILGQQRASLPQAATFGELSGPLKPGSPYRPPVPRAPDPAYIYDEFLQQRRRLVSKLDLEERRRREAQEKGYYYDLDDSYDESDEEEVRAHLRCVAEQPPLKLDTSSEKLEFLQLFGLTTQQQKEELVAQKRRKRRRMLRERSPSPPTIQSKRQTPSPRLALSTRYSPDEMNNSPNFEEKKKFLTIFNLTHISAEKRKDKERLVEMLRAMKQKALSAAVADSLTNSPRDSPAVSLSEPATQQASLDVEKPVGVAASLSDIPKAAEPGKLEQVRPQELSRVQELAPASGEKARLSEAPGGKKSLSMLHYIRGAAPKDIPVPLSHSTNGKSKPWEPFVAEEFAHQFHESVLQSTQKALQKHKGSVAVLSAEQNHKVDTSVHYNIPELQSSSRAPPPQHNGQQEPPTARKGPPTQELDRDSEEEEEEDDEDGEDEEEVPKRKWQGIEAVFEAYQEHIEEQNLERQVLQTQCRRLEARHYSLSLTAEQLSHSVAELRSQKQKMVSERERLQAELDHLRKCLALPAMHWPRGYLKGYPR
Sequence of UniProt Q9BYC5 (Q9BYC5 whole entry, looked up): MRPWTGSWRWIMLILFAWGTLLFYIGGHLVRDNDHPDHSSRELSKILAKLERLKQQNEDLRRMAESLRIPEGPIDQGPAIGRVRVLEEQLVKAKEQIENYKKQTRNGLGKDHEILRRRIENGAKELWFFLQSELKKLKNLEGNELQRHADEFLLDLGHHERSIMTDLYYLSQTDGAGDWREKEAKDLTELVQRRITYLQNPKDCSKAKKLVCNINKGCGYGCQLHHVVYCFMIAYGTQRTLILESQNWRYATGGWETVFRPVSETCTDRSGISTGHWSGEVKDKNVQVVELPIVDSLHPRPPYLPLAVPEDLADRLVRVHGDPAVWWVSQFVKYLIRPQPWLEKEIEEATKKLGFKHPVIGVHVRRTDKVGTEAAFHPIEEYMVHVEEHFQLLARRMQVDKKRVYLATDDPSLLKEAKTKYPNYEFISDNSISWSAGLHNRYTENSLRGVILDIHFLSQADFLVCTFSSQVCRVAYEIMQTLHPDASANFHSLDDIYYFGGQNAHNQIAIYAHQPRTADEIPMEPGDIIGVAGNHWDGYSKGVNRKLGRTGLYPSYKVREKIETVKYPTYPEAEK
Sequence of UniProt Q96SL8 (Q96SL8 whole entry, looked up): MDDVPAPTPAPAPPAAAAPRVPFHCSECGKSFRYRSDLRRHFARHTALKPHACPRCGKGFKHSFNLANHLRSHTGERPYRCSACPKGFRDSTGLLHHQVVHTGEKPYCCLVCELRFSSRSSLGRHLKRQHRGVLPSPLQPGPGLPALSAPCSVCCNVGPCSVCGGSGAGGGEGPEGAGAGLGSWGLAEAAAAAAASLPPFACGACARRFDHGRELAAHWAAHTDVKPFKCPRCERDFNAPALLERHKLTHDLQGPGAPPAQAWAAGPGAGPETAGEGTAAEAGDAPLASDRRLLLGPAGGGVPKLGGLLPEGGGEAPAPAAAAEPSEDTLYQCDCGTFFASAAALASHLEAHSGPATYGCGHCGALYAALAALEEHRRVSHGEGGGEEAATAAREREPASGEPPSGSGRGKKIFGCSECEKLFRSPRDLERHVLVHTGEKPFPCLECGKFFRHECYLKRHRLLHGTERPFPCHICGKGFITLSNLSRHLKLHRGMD
Sequence of UniProt O43524 (O43524 whole entry, looked up): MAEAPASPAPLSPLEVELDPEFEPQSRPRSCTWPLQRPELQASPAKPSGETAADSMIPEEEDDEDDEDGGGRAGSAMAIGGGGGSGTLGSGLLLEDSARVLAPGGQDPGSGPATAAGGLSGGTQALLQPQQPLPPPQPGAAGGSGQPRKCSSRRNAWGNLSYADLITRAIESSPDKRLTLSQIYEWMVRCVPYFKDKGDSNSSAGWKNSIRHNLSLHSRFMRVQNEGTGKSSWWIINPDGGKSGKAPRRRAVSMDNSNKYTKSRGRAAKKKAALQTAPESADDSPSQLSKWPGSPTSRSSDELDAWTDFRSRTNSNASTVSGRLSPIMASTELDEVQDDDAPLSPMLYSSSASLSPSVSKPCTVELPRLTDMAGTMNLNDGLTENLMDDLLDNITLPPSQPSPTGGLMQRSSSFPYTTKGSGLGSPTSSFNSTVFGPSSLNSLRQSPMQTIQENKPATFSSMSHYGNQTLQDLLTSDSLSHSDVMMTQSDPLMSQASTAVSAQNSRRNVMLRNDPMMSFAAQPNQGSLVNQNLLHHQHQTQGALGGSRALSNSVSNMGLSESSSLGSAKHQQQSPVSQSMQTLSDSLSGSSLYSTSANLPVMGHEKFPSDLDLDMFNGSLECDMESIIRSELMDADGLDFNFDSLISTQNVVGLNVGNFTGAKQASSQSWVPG
Sequence of UniProt O43824 (O43824 whole entry, looked up): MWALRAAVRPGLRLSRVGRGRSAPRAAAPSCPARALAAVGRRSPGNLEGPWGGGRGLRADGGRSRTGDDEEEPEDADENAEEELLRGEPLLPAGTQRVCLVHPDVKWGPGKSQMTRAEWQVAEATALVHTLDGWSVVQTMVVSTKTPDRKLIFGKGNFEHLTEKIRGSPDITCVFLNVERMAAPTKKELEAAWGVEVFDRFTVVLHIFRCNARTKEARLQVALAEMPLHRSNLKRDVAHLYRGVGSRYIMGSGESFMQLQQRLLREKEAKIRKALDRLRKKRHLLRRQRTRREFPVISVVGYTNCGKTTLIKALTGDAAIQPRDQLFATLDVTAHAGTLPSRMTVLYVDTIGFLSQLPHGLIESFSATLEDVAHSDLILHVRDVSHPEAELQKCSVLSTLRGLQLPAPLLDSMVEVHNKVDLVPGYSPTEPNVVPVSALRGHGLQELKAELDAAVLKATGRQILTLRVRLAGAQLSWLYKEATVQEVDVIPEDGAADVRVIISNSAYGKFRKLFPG

Row | Target | log2 fold change (volasertib) | log2 fold change [1] | log2 fold change [2] | log2 fold change [3] | log2 fold change [4] | log2 fold change (epoxomicin) | log2 fold change [5] | log2 fold change (rosiglitazone) | log2 fold change [6] | log2 fold change (saracatinib) | log2 fold change (sotrastaurin) | log2 fold change (alvocidib) | log2 fold change (Tubastatin A) | log2 fold change (defactinib) | log2 fold change (rucaparib) | log2 fold change [7] | log2 fold change (encorafenib) | log2 fold change [8] | log2 fold change [9] | log2 fold change [10]
1 | FGG (UniProt P02679) | -0.042 | 0.035 | 0.137 | – | – | – | – | – | – | – | – | – | – | – | – | – | – | – | – | –
2 | GNL3 (UniProt Q9BVP2) | – | 0.118 | 0.081 | 0.018 | -0.197 | -0.06 | 0.002 | 0.046 | -0.103 | -0.124 | 0.03 | 0.145 | 0.304 | 0.005 | -0.052 | 0.044 | -0.065 | 0.015 | – | –
3 | GLIPR2 (UniProt Q9H4G4) | 0.163 | -0.032 | -0.239 | -0.047 | – | -0.088 | -0.117 | 0.151 | -0.084 | 0.002 | -0.027 | 0.054 | -0.002 | 0.047 | 0.015 | 0.035 | -0.062 | -0.013 | -0.041 | 0.036
4 | IDH3A isoform 2 (UniProt P50213) | – | – | – | – | -0.056 | – | – | 0.003 | – | – | – | -0.206 | 0.138 | – | – | – | – | – | -0.14 | -0.117
5 | FASTKD1 (UniProt Q53R41) | – | 0.051 | -0.188 | -0.023 | -0.088 | 0.155 | 0.064 | 0.014 | 0.072 | -0.118 | -0.046 | -0.12 | 0.037 | -0.22 | -0.093 | 0.112 | 0.026 | -0.02 | -0.151 | 0.037
6 | FMR1 (UniProt Q06787) | -0.173 | 0.088 | 0.279 | -0.068 | – | – | – | – | – | – | -0.105 | 0.046 | – | – | 0.19 | – | 0.04 | – | 0.178 | 0.006
7 | GEMIN2 (UniProt O14893) | -0.061 | 0.013 | 0.031 | -0.203 | -0.057 | 0.011 | 0.019 | 0.059 | 0.101 | 0.001 | 0.067 | 0.009 | – | -0.041 | 0.136 | 0.013 | 0.151 | 0.072 | – | –
8 | FIZ1 (UniProt Q96SL8) | – | -0.125 | 0.024 | 0.169 | 0.088 | -0.071 | -0.06 | – | 0.138 | 0.149 | 0 | 0.141 | – | 0.06 | -0.012 | -0.095 | 0.069 | 0.108 | – | –
9 | FBXO9 (UniProt Q9UK97) | -0.545 (active) | 0.009 | 0.203 | -0.17 | 0.06 | – | 0.097 | 0.07 | 0.045 | -0.024 | – | -0.018 | -0.003 | 0.052 | 0.055 | -0.014 | 0.152 | -0.037 | 0.086 | 0.141
10 | GSE1 (UniProt Q14687) | – | – | – | – | -0.003 | – | -0.117 | 0.151 | -0.004 | -0.077 | – | -0.186 | – | 0.027 | – | -0.014 | – | -0.498 (active) | – | –
11 | GTPBP6 (UniProt O43824) | – | -0.079 | -0.007 | -0.07 | -0.041 | 0.026 | 0.034 | 0.299 | -0.13 | 0.049 | -0.011 | 0.015 | -0.03 | -0.013 | 0.053 | 0.007 | -0.086 | 0.057 | 0.025 | -0.149
12 | GOPC (UniProt Q9HD26) | -0.015 | 0.149 | 0.485 | – | 0.022 | -0.053 | 0.056 | -0.06 | 0.153 | -0.147 | 0.01 | 0.065 | 0.177 | 0.033 | – | 0.164 | – | -0.229 | 0 | 0.216
13 | FUT8 (UniProt Q9BYC5) | – | 0.06 | -0.057 | -0.327 (active) | -0.042 | 0.002 | 0.175 | -0.001 | -0.04 | -0.095 | -0.049 | 0.055 | 0.02 | 0.049 | -0.037 | 0.017 | 0.018 | 0.506 (active) | 0.08 | 0.023
14 | FAT1 (UniProt Q14517) | 0.009 | -0.018 | 0.082 | – | -0.048 | -0.05 | 0.07 | 0.095 | -0.11 | -0.085 | -0.072 | 0.021 | -0.031 | -0.05 | – | -0.094 | – | -0.087 | 0.006 | -0.041
15 | GOLGA8R (UniProt I6L899) | -0.4 | -0.182 | -0.033 | -0.036 | – | – | 0.191 | 0.074 | -0.003 | -0.126 | – | 0.018 | 0.253 | -0.197 | 0.189 | 0.246 | -0.098 | -0.086 | -0.233 | -0.148
16 | HNRNPUL1 (UniProt M0R247) | 0.16 | – | – | -0.072 | -0.101 | – | – | – | 0.21 | -0.327 | 0.128 | 0.326 | -0.054 | – | 0.09 | -0.431 | -0.086 | – | 0.121 | -0.145
17 | HSPA2 (UniProt P54652) | – | – | – | – | -0.014 | – | – | 0.02 | – | – | 0.038 | – | – | – | – | – | – | – | -0.012 | 0.809 (active)
18 | GOLGA6B (UniProt A6NDN3) | – | -0.185 | 0.067 | – | -0.579 (active) | -0.061 | 0.327 | 0.084 | – | – | 0.068 | – | – | -0.211 | – | – | – | -0.475 | 0.07 | -0.066
19 | FOXO3 (UniProt O43524) | -0.061 | -0.004 | -0.188 | -0.092 | – | 0.007 | 0.055 | – | 0.158 | -0.017 | 0.004 | -0.124 | 0.051 | -0.037 | -0.077 | -0.208 | 0.16 | 0.021 | -0.213 | -0.167
20 | HNRNPK isoform 3 (UniProt P61978) | – | 0.032 | 0.076 | 0.121 | -0.062 | -0.035 | 0.012 | -0.035 | -0.057 | 0.04 | 0.059 | – | 0.034 | 0.096 | 0.032 | -0.035 | -0.041 | -0.028 | 0.034 | -0.05
